In all, about 68,000 compounds went through this assay and about 2,700 (4%) showed an effect of 50% or more. The full list was thinned out, with strong results kept by preference.

The subject of the test is Plasmodium berghei. In words: Screen against P. berghei liver stage (PbLuc), transformed with Luciferase, at 2uM. Type of test: functional, HepG2. The conditions noted are these: tested at 2 uM.
In the case of `N#Cc1ccc(NCc2cccc(OCC3CCCO3)c2)nc1` (stereo unspecified), the INHIBITION worked out at 42.35%.
For `Cc1cnn(CC2CN(Cc3nccn3CC(F)(F)F)CCO2)c1` (stereo unspecified), the INHIBITION was 36.64%.
Regarding `O=C(Nc1cnccn1)[C@@H]1COC[C@H]2CN(C3CCCC3)C[C@H]21`, the INHIBITION is reported as -31.17%.
With `CCC(CO)NC(=O)c1cc(COc2ccc(OC)cc2Cl)[nH]n1` (stereo unspecified), the INHIBITION is reported as 45.82%.
With `Cc1ccc(NC2CCN(C(=O)Cc3c(C)noc3C)CC2)nn1` the figure was -25.13%; with `Cc1nc(CNC(=O)NCCc2ccc(N(C)C)cc2)cs1`, 12.88%.
Take `Cc1nnc(CN2CCOC(c3ccc(Cl)cc3)C2)o1` (stereo unspecified): the INHIBITION was 57.75%.
Regarding `CCS(=O)(=O)N1CCC2(CC1)CN(c1cncnc1)C(=O)CO2`, the INHIBITION is on record as -28.81%.
The value for `CC(C)NC(=O)CC1COC2(CCN(Cc3ccco3)CC2)C1` (stereo unspecified) was 43.58%; that for `O=C(NCCNc1cnccn1)c1scnc1Cl` was -6.71%.
Regarding `Cc1nnc(N2CCCC(CS(N)(=O)=O)C2)c(C#N)c1C` (stereo unspecified), the INHIBITION stood at 57.79%.
The value for `CN(C)C(=O)COc1ccccc1CN1CCCC2(C1)CN(C)C(=O)O2` (stereo unspecified) was -38.26%.
Consider `CC(C)(C)Oc1ccc(CN)c(C(F)(F)F)c1`, for which the INHIBITION worked out at 50.01%.
Take `CCc1nc(CN2CCCN(C(=O)c3ccccc3)CC2)cs1`: the INHIBITION was found to be -10.44%.
Regarding `CCOC(=O)N1CC2(CCNCC2)c2cc(Cl)ccc21`, the INHIBITION is -12.43%.
On to `Cc1ccc(C2COCCN2C(=O)c2ccc(C#N)cc2)o1` (stereo unspecified), for which the INHIBITION was found to be 54.44%.
Turning to `Cc1cccc(COC[C@H]2CC[C@H]3[C@H](CCN3Cc3ccco3)O2)n1`, the INHIBITION is recorded as -22.82%.
With `CCc1n[nH]c(C(=O)NCCn2ccnc2C)c1C`, the INHIBITION worked out at 57.34%.
As to `CCN1C[C@H]2[C@@H](C1)N(c1ncc(F)cn1)CC[C@H]2OC`, the INHIBITION came to 12.29%.
Consider `O=C(O)c1nnn(-c2ccc(OC(F)(F)F)cc2)c1-c1ccncc1`, for which the INHIBITION came to 3.22%.
In the case of `O=C(NC[C@H]1OC[C@@H](NC(=O)c2ccccc2)[C@@H]1O)c1ccncc1`, the INHIBITION is on record as 25.94%.
`Cn1ccc(C(=O)NCc2ccc(N3CCCC3)nc2)cc1=O`: the INHIBITION is recorded as 9.3%.
For the compound `CC(C)c1nc(C2CCCN2Cc2ccccc2C#N)no1` (stereo unspecified), the INHIBITION is listed as -17.71%.
`CCOCc1ccc(CNC(=O)N2CCC(C(N)=O)C2)cc1` (stereo unspecified): the INHIBITION is reported as 47.23%.
Regarding `Cc1cc(C(F)(F)F)nc(CNC(=O)C2CCCCCN2C)n1` (stereo unspecified), the INHIBITION is 20.77%.
Consider `O=C(Cc1ccccc1)C1CCCN(Cc2cncn2C2CCCC2)C1` (stereo unspecified), for which the INHIBITION is 19.75%.
Take `N#CCCN(Cc1ccco1)C(=O)c1ccc(OCC2CC2)cc1`: the INHIBITION stood at -5.51%.
On to `Cn1ccnc1CNC1CCCN(Cc2noc(C3CC3)n2)C1` (stereo unspecified), for which the INHIBITION came out at 50.32%.
As for `O=C(Cn1cc(I)cn1)N1CCCC1`, the INHIBITION is recorded as 34.34%.
Regarding `Cc1ncc(-c2ccnc(SCCN(C)C)n2)c(-c2ccco2)n1`, the INHIBITION was 8.77%.
Regarding `Cc1nc(-c2ccncc2)ncc1C(C)NC(=O)CN1CCCCC1` (stereo unspecified), the INHIBITION came to 50.41%.
On to `O=C(CCc1cc(F)ccc1F)NS(=O)(=O)c1ccc2c(c1)OCCO2`, for which the INHIBITION is on record as 66.28%.
As to `Cc1ncsc1C(=O)N1CCN(CCC(C)C)CC1`, the INHIBITION stood at 71.95%.
Turning to `c1ccc(N2CCCC3(COCCN(c4nccs4)C3)C2)nc1` (stereo unspecified), the INHIBITION was -29.98%.
For `Cc1occc1C(=O)N1CCC2(CCN(Cc3nccs3)CC2)C1`, the INHIBITION is -114.33%.
For `Fc1cccc(Nc2nc(N3CCCC3)nc3c2CNCC3)c1`, the INHIBITION was determined as 32.67%.
Take `Cn1nc(Cn2cccn2)c2c1CN(Cc1ccsc1)C2`: the INHIBITION is given as 15.9%.
On to `COCc1nc(C(=O)N2CCCC(n3ccnc3)C2)cs1` (stereo unspecified), for which the INHIBITION is given as 28.54%.
On to `CC(C)CC(CCO)CNC(=O)N1CC(C)(C)C1(C)C` (stereo unspecified), for which the INHIBITION is -6.69%.
With `COc1ccccc1CNC(Cc1cccs1)c1nc(C)c(C)s1` (stereo unspecified), the INHIBITION stood at 46.15%.
With `c1csc(-c2noc(C3CN(Cc4ccc5c(c4)CCO5)C3)n2)c1` the figure was 35.6%; with `Cn1cc(C(=O)NCc2cn3c(n2)CN(Cc2ccccn2)CC3)cn1`, 53.98%; with `O=C(c1cccnc1)N1CCC2(CC1)CCN(c1ccsc1)C2=O`, -8.05%.
With `Cn1c(=O)oc2cc(Nc3ncc(C#N)cc3Cl)ccc21` the figure was 53.13%; with `CCCS(=O)(=O)NCc1nc(C)cc(N2CCCC2)n1`, 15.84%; with `CCc1ccc(S(=O)(=O)Nc2ccncc2)s1`, -13.03%.
For the compound `O=C(CCC(=O)N1CCCC1c1ccsc1)N1CCOCC1` (stereo unspecified), the INHIBITION is listed as -26.92%.
Regarding `CCN(CCO)C[C@@H]1CN(c2cc(C(F)(F)F)cc(C)n2)C[C@@H]1CO`, the INHIBITION is reported as 14.59%.
Consider `Cc1cc(C(=O)N2CCC3(CC2)CC(c2cccnc2)C(=O)N3)no1` (stereo unspecified), for which the INHIBITION was 12.68%.
With `CCOc1ccccc1OC1CCN(C(=O)c2csnn2)CC1` the figure was 19.71%.
On to `COCc1nc(C(=O)N2CCCC(n3ccnc3C)C2)cs1` (stereo unspecified), for which the INHIBITION is listed as 53.69%.
As for `O=C1NCC2(CCCN(C(=O)c3ccc4c(c3)CCCO4)CC2)O1` (stereo unspecified), the INHIBITION was 26.74%.
Regarding `CCn1ccnc1CN1CCN(c2nccc(OC)n2)CC1C` (stereo unspecified), the INHIBITION is on record as 72.05%.
Regarding `CC(C)C1CN(C(=O)c2cc(F)cc3[nH]cnc23)CCS1` (stereo unspecified), the INHIBITION is on record as 11.24%.
As to `c1ncc(-c2ccc(C3CNCCO3)nc2)cn1` (stereo unspecified), the INHIBITION amounted to 27.3%.
Consider `O=C(NC1CCC1)[C@H]1C[C@H]2CN(S(=O)(=O)c3ccccc3)C[C@@H]1O2`, for which the INHIBITION stood at 24.34%.
The value for `CCn1nc(C)c(NC(=O)C(C)C)c1C` was 12.62%; that for `Cc1nc(N(C)C)ncc1C(=O)NCCc1csc(-c2ccncc2)n1` was 40.05%.
With `CN(C)C(=O)CN1CCCCC1c1nc(N)ncc1-c1ccccc1` (stereo unspecified) the figure was -19.81%; with `Cn1c(N)nnc1SCc1c(F)cccc1Br`, -3.53%; with `CC(C)CN1CCCC1c1ccc(C(=O)Nc2cn(C)nn2)s1` (stereo unspecified), -28.11%.
Turning to `C[C@H]1C[C@H]2CN(Cc3ccccn3)CC[C@@H]2O1`, the INHIBITION is 66.23%.
Turning to `CCS(=O)(=O)N1CCOC2(CCCN(c3cccc(C#N)c3)C2)C1` (stereo unspecified), the INHIBITION was 56.76%.
On to `Cn1nnnc1SC1CCCN(c2cccc(F)c2)C1=O` (stereo unspecified), for which the INHIBITION came to 14.65%.
As to `O=C(CN1C=Nc2ccccc2S1(=O)=O)NCc1ccccc1F`, the INHIBITION stood at 68.24%.
With `O=C(CCCc1nnc(-c2ccccc2)o1)N1CCN(CCO)CC1` the figure was 36.65%; with `CCNc1ncc(C(=O)NCc2cccc(OC(F)(F)F)c2)cn1`, -15.83%; with `Cc1cccc(C)c1OCC(=O)N1CCOCC1c1ncon1` (stereo unspecified), 29.54%.
For `O=C(CC1CCCO1)NCc1ccccc1Cn1cncn1` (stereo unspecified), the INHIBITION is reported as 8.37%.
As for `O=C(c1ccno1)N1CCO[C@@H]2CC(COCc3ccccn3)C[C@H]21` (stereo partly specified), the INHIBITION stood at 43.24%.
On to `COCCN1CCC2(CC1)CC(N1CCOCC1)c1cc(C)ccc12` (stereo unspecified), for which the INHIBITION was -6.8%.
`N#Cc1ccc(CN2CCNC(=O)C2c2cccs2)cc1` (stereo unspecified): the INHIBITION is -15.67%.
Consider `O=C(COc1ccc(Cl)cc1)N1CCOCC1c1ncon1` (stereo unspecified), for which the INHIBITION is given as -29.5%.
With `CC(C)c1nc(CSc2nnc(C3CC3)n2CC(N)=O)no1` the figure was 53.55%; with `N#CCCN(C(=O)CCc1cccnc1)c1ccc2c(c1)OCCO2`, 33.26%.
Consider `Cc1nc(Nc2ccccn2)cc(N2CCN(S(C)(=O)=O)CC2)n1`, for which the INHIBITION was found to be 18.99%.
As for `Cn1c(SCC2OCCc3ccccc32)n[nH]c1=O` (stereo unspecified), the INHIBITION was 54.53%.
In the case of `CCC(NC1Cc2ccccc2C1)c1ccc(S(C)(=O)=O)cc1` (stereo unspecified), the INHIBITION was determined as 10.02%.
Take `CS(=O)(=O)N[C@H]1CCO[C@]2(CCN(C(=O)c3ccccn3)C2)C1`: the INHIBITION is 36.75%.
On to `Fc1cccc(C2(CNC3CCOC4(CCOCC4)C3)CCOCC2)c1` (stereo unspecified), for which the INHIBITION is -8.87%.
Consider `Cc1ccc(C(=O)NCC(O)c2cccc(F)c2)c(=O)[nH]1` (stereo unspecified), for which the INHIBITION stood at -7.13%.
The value for `CN1CCCC[C@@H]2[C@H]1[C@@H](c1ccccc1)CCN2C(=O)c1cccnc1` was 51.57%; that for `CCn1nc(C)c(CN(CCOC)C(=O)c2cnc(C)nc2O)c1C` was 48.68%.
Take `Cc1nc(NC(=O)CNC(=O)c2c(F)cccc2Cl)n[nH]1`: the INHIBITION is reported as 9.5%.
With `NC(=O)CN1CCC(C(=O)NCCn2cc(Cl)cn2)CC1` the figure was -10.84%; with `C=C(C)CNC1CCCN(Cc2noc(C3CC3)n2)C1` (stereo unspecified), -36.58%; with `O=C(C1CCCC1)N1CCOC(c2nc(-c3ncccn3)no2)C1` (stereo unspecified), 22.81%.
As for `Cc1ccc2c(c1)SCC(=O)N2CC(=O)N1CCC[C@H]1c1nc(C)no1`, the INHIBITION is 22%.
`CC(C)c1nc(CCn2cncn2)n(-c2ccc3c(c2)OCCO3)n1`: the INHIBITION amounted to -39.01%.
Consider `Cc1cccc(C(=O)N2CCCC(c3noc(C)n3)C2)n1` (stereo unspecified), for which the INHIBITION amounted to -11.71%.
With `Cc1ccc(N(C)S(=O)(=O)c2cc(C(=O)O)cs2)cc1`, the INHIBITION was -29.54%.
For the compound `CCN(C(=O)CNc1cc(C)c(F)cc1C(N)=O)C1CC1`, the INHIBITION came to -31.4%.
In the case of `CCS(=O)(=O)NCCNC(=O)c1cnc(-c2ccccc2)nc1`, the INHIBITION was -22.82%.
In the case of `COc1cc(N2C[C@H]3CC[C@@H](C2)N(CC2CCC2)C3=O)ncn1`, the INHIBITION is reported as 8.26%.
On to `CNS(=O)(=O)c1ccc(CNC(=O)c2cccc(C)n2)cc1`, for which the INHIBITION was -9.17%.
Consider `CCN1C[C@@H]2C[C@H](C(=O)NCc3cccnc3)[C@H](C1)O2`, for which the INHIBITION is -19.81%.
On to `O=C(c1ccco1)N1C[C@@H]2CCN(c3cccnc3)C[C@@H]2C1`, for which the INHIBITION is recorded as -19.54%.
In the case of `Cc1nc[nH]c1CN(Cc1ccccc1)C1CC(C)(C)NC(C)(C)C1`, the INHIBITION was found to be 50.68%.
Turning to `Cc1nc(C)c(C(=O)N2CCc3c(C)cccc32)o1`, the INHIBITION is 43.28%.
As to `CCC(CC)n1nc(C)cc1NC(=O)CC1CCOCC1`, the INHIBITION turned out to be -28.5%.
Turning to `O=C(CCC(F)(F)F)N1CCCC(c2ncc[nH]2)C1` (stereo unspecified), the INHIBITION is recorded as -1.64%.

These data come from ChEMBL document CHEMBL4513216, “Probing the Open Global Health Chemical Diversity Library for Multistage-Active Starting Points for Next-Generation Antimalarials” (ACS Infect Dis, 2020).
